Assay outcomes from PubChem BioAssay.
In the library only some 7% were active in any assay of this set; here they are far more common.
DRD3 agonist = D3 dopamine receptor (human) agonism | max activation, % | 410,000 compounds, 0.58% hits | D3R DiscoveRx beta-arrestin cells, luminescence, 90 min; in the data active = max activation above about 30%
Target sequence (P35462 whole entry, looked up): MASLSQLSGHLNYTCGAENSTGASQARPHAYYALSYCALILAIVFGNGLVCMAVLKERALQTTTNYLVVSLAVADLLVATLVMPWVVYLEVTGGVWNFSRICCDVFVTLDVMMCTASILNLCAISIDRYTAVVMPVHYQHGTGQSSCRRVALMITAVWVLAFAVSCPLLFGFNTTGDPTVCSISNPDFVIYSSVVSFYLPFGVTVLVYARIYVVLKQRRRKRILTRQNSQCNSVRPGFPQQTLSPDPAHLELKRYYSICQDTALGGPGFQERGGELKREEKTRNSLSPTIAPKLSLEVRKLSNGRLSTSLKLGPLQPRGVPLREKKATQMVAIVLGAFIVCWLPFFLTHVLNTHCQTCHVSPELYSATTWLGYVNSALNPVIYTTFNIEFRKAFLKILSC
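Cells at 1500/well, incubated overnight, then treated with pinned compounds (dopamine as control) for 90 min at 37 degrees C. DiscoveRx reagent added for 30 - 60 minutes at room temperature; luminescence read.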
ATXN2 expr inh = inhibitors of ATXN2 expression | HEK-293 ATXN2-luciferase reporter, luminescence, 24 h | Potency, µM (highest dose often 57 µM), most hits filed as inhibitors | 360,000 compounds, 0.72% hits; note: nearly all actives have a fitted effect of over 55% in size
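ATXN2-luciferase reporter cells (luciferase flanked by upstream and downstream ATXN2 gene portions) were treated 24 h at 37 °C with compounds at up to 57 uM. SteadyGlo luminescence gave expression; GF-AFC fluorescence gave viability.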
S2 tox = viability counter-screen for ATXN expression inhibitors; S2 cells (HEK-293 line with an ATXN2-luciferase reporter) viability, CellTiter-Fluor protease fluorescence, 24 h; 400,000 compounds, 0.49% hits; Potency, µM (highest dose often 56.7 µM), most hits filed as cytotoxic; note: nearly all actives have a fitted effect of over 40% in size
D3 antag = D3 dopamine receptor (human) antagonism | max response, negative = inhibition, % | 360,000 compounds, 2.5% hits | AID 652054 | P35462 | D3R cells, DiscoveRx beta-arrestin luminescence, antagonist mode; active compounds read low; in the data active = max response below about -50%; inconclusive = no clear call, values can overlap the other calls
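Cells plated overnight at 1500 cells/well, then exposed to library compounds with dopamine controls for 90 minutes at 37 degrees C. DiscoveRx reagent added for 30–60 minutes at room temperature; luminescence read, quantitative HTS format.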
IL-1B inflam inh = inflammasome signaling inhibition, IL-1 beta readout; THP-1 LPS/ATP IL-1B secretion, AlphaLISA, 16 h; active compounds read low; activity change, % at 57.5 µM; 360,000 compounds, 4.7% hits; AID 743279; in the data active = activity change below about -50%; inconclusive = mostly about -30% to -49%
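Secreted IL-1B measured by AlphaLISA bead assay after 16 h compound exposure of THP-1 cells; compounds (final up to 57.5 uM) added 1 h before LPS (250 ng/mL) and ATP (1.25 mM) stimulation; lower signal means less secretion.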
a7 integrin act = activates integrin-mediated alleviation for muscular dystrophy; alpha7betagal myoblasts, beta-gal FDG fluorescence, 48 h; Potency, µM (highest dose often 38.3 µM), actives largely listed as activators; 350,000 compounds, 0.064% hits; note: nearly all actives have a fitted effect of over 60% in size
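Alpha7betagal+/- myoblasts (passage 13) were plated 16-24 hr, then exposed to compounds (1:260 dilution of DMSO stock) for 48 hours at 37C. After MPER lysis, β-galactosidase reporter activity was read as FDG fluorescence (ex 480/em 540) after 30 minutes.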
Numbers stand for hits; – = inactive; ? = inconclusive; · = not tested or not shown; [ ] = remark or other dose. Unless noted, calls come from the whole dose curve; as a rule, active = well fitted curve in the direction sought with a large enough effect; inconclusive = small, poorly fitted or top-dose-only effect, or another doubt; inactive = no such curve, though single readings can be large; an effect the other way counts as inactive or inconclusive.

SMILES	DRD3 agonist	ATXN2 expr inh	S2 tox	D3 antag	IL-1B inflam inh	a7 integrin act
COc1ccc(NC(=O)c2cccc3c(-c4ccc(OC)cc4C)coc23)cc1	–	–	–	–	–	·
CCc1ccccc1NC(=S)NCC1CCN(c2ccc(OC)cc2)C1 (centres undefined)	–	·	–	?	–	–
COc1ccc(/C(C)=N/NC(=O)Cn2nc([N+](=O)[O-])cc2C)cc1	51.1	–	–	–	–	–
Cc1c(C(=O)Nc2ccc(F)cc2)oc2ccc(S(=O)(=O)N3CC(C)CC(C)C3)cc12 (centres undefined)	–	–	–	-62.1	–	–
Cc1ccc(Cl)cc1N1CCN(C(=S)NCc2ccco2)CC1	–	–	–	–	-82	–
COCCNc1nc(NCc2ccccc2F)c2sccc2n1	–	?	?	–	–	·
O=C(Cn1sc2ccccc2c1=O)Nc1ccc(Cl)cc1	–	–	?	–	-105	–
CC1(C(=O)Nc2ccc3c(c2)OCO3)Cc2c(-c3cccc(C(N)=O)c3)ccnc2O1 (centres undefined)	–	–	?	–	–	·
O=C1NC[C@@H](CCCCN2C[C@H](Cc3ccc(O)cc3)N(CC3CCCCC3)C(=O)C2=O)N(CCc2ccccc2)C1=O	–	–	–	?	–	·
COc1cc(/C=C2\C(=O)ON=C2c2ccc(Cl)cc2)ccc1O	–	?	?	–	-94.5	–
Fc1ccc(/C=C/c2nnc(-c3cccs3)o2)cc1	–	–	–	–	?	–
COc1ccc(CCNC(=O)Nc2nc(C(N)C3CCCCC3)cs2)cc1OC (centres undefined)	–	–	–	?	-52	·
COc1ccc(S(=O)(=O)NC2CC(C)(C)NC(C)(C)C2)c2ccccc12	–	–	–	–	–	–
Cc1cc(C(=O)Nc2ccc(Cl)cc2)n(-c2ccccc2)n1	–	–	–	–	?	?
CC(C)c1[nH]nc2c1C(c1cccs1)C(C#N)=C(N)O2 (centres undefined)	–	–	–	–	-86	–[7.66 µM]
NC(=S)NN=C(c1ccc(Br)cc1)C1CC1	–	–	?	–	-75.6	–
O=C(Nc1ccc(S(=O)(=O)NC2=NCCCCC2)cc1)c1ccc(Cl)cc1Cl	–	–	?	–	–	–
Cc1cc(C)c(S(=O)(=O)N2CCN(C(=O)C3CCCO3)CC2)c(C)c1 (centres undefined)	–	·	–	–	–	–
COc1ccc(C(CNC(=O)c2ccc(S(=O)(=O)N3CCCC3)cc2)N(C)C)cc1OC (centres undefined)	–	–	–	–	–	–
O=C(NC1CCCc2ccccc21)C1CCCN(S(=O)(=O)c2cnc[nH]2)C1 (centres undefined)	–	–	–	–	–	–
COC(=O)c1ccc(NC(=O)CN2CCN(c3ccccc3)CC2)cc1	33	–	–	–	–	–[7.66 µM]
Cc1cccc(C)c1OCc1cc(C(=O)N(Cc2nccn2C)C(C)C)no1	–	–	–	–	–	–
O=C(CN1CCSC1=NCc1ccccc1)c1ccc(Cl)cc1	–	–	–	-67	?	–
Cc1ccc(/C=C/C(=O)N2CCc3ccccc32)o1	–	–	–	?	-81	–
COc1ccc(OC)c(-c2nc(C(=O)NC3CCN(Cc4ccccc4)CC3)cc3c2[nH]c2ccccc23)c1	–	–	–	-124.8	–	–
SMILES	DRD3 agonist	ATXN2 expr inh	S2 tox	D3 antag	IL-1B inflam inh	a7 integrin act
O=C(Nc1cccc(S(=O)(=O)N2CCCCC2)c1)c1ccc(S(=O)(=O)C(F)F)cc1	–	?	?	–	-82	–
Cc1cccc(Nc2nc(N)nc(CN3CCC(C(N)=O)CC3)n2)c1C	–	–	–	–	–	–
COc1cccc(CNC(=O)c2c(OC)cc(=O)n3c2CCN(C(=O)c2cc(C)ccc2C)CC3)c1	·	·	–	·	·	·
O=C(CN1CCN(Cc2ccccc2Cl)CC1)N=Nc1c(O)[nH]c2ccccc12	–	–	?	–	–	–
COc1ccccc1C(=O)NC(=S)Nc1cccc2cc(O)ccc12	–	–	–	–	-85.2	–
COC(=O)c1[nH]c2c(c1C)C(=O)CC(c1cc(OC)c(OC)c(OC)c1)C2 (centres undefined)	–	·	–	–	–	–
CC(C)C[C@@H](C(=O)N[C@H](C(=O)OC1CCCC1)c1ccccc1)[C@H](O)C(=O)NO	·	22µM	·	·	·	·
CCC(c1n[nH]c(=S)n1-c1ccccc1)N(C)C (centres undefined)	–	–	?	–	–	–
O=C(COc1ccc(S(=O)(=O)N2CCCC2)cc1Cl)NCc1ccco1	–	–	–	–	–	–
CC(C)(C)OC(=O)NCCCC[C@H](NC(=O)c1[nH]cnc1C(=O)Nc1ccc(Cl)cc1)C(=O)OC(C)(C)C	–	?	?	–	-58.4	–
O=C(NC1CCN(C(=O)Nc2cccc(Cl)c2)CC1)C1CCCCC1	–	–	–	–	–	–
COc1cc(OC)c(CN2CCc3c([nH]c4ccccc34)C2)cc1Br	–	?	–	–	–	–
O=C(O)c1cc2c(cc1NC(=O)C1CCCC1)OCCO2	–	·	·	–	–	–
COc1ccc(OCc2cccc(C(=O)Nc3cc(C)on3)c2)cc1	–	2.2µM	–	–	–	–
C/C(=C\c1ccccc1)CN1CCC(C(=O)N2CCCCC2)CC1	–	–	–	-57	–	–
Cc1cc(NC(=O)CN2CCN(c3ccccn3)CC2)ccc1Br	47	·	–	–	–	–
NS(=O)(=O)c1ccc(CNc2nc(-c3cccnc3)nc3ccccc23)cc1	–	–	?	–	?	–
O=C1C=CC(=O)N1c1ccc2c(c1)C(NC(=O)C(F)(F)F)c1ccccc1-2 (centres undefined)	–	?	·	-62	-81	–
COCCN(C(=O)COC(=O)CCC(=O)c1ccc(C)cc1)c1c(N)n(Cc2ccccc2)c(=O)[nH]c1=O	–	–	–	–	–	–
O=C(CCC1COc2ccccc2O1)Nc1ccc(Cl)cn1 (centres undefined)	–	?	–	-52	–	–
NC(=O)CC(NC(=O)Cc1cccc2ccccc12)c1ccc(N2CCCCCC2)c([N+](=O)[O-])c1 (centres undefined)	–	–	?	-68	–	–
CCOC(=O)c1ccc(S(=O)(=O)Nc2nc3cc(S(=O)(=O)NC4=NCCCCC4)ccc3s2)cc1	–	–	–	–	-70.0	–
O=C(/C=C/c1cccnc1)/C=C/c1cccnc1	–	?	?	-102	-93	–
O=C(NC(=S)Nc1ccc(CN2CCOCC2)cc1)c1ccc([N+](=O)[O-])cc1	–	–	–	-50	–	–
Cc1cc(C)c2c(n1)sc1c(=O)n(CC(=O)c3ccccc3)cnc12	–	–	–	–	–	–
O=C(NCCN1C(=O)S/C(=C\c2ccc(Cl)c([N+](=O)[O-])c2)C1=O)C1=COCCO1	–	?	·	-55	-103	–
Cc1ccc(-n2c(=O)c3c4c(sc3n(Cc3cccc(Cl)c3)c2=O)CCC4)cc1C	–	–	–	·	·	·
CC1(C)Oc2ccc3ccc(=O)oc3c2/C(=C/Nc2ccccn2)C1=O	–	–	?	–	–	–
